# Measurements reported in the supplement of paper PMC10498489.
# Screen size: about 2,300 compounds; about 330 (14%) showed activity.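 Rule for the calls: active = median modified Z-score above 1.96; inactive = 1.96 or below.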 These entries were drawn from the full list.
# Test system: HepG2 Srxn1-GFP reporter cells (+30 nM CDDO-Me)
# Assay: Srxn1-GFP intensity median modified Z-score relative to plate median; higher = stronger NRF2 / oxidative stress reporter activation, active = hit call of the paper
# Conditions: 10 µM; exposure time: 24h
# Outline: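 HepG2 Srxn1-GFP BAC reporter cells (20,000 per well, 96-well plates) were co-exposed to an NRF2 activator at 30 nM and compound at 10 μM (≤0.1% DMSO) for 24 h in three replicate plates. After formaldehyde fixation and Hoechst staining, confocal images were analysed per cell for cytoplasmic GFP, excluding images with under 100 cells. The value is the median over replicates of the per-plate modified Z-score of GFP intensity. Scaling used 1.4826 × median absolute deviation.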
row,Structure (SMILES),Srxn1-GFP intensity median modified Z-score
1,O=C(O[C@@H]1Cc2c(O)cc(O)cc2OC1c1cc(=O)c(O)c2c(O)c(O)cc(C3Oc4cc(O)cc(O)c4C[C@H]3O)c2c1)c1cc(O)c(O)c(O)c1 (stereo partly drawn) [euspeclibcmpd1583],-0.77 (inactive)
2,OC[C@H]1O[C@@](CO)(O[C@@H]2O[C@H](CO)[C@@H](O)[C@H](O)[C@H]2O)[C@@H](O[C@@H]2O[C@H](CO)[C@@H](O)[C@H](O)[C@H]2O)[C@@H]1O [euspeclibcmpd1323],0.146 (inactive)
3,O=c1[nH]cnc2[nH]cnc12 [euspeclibcmpd1584],0.249 (inactive)
4,CC1CCN(CCCC(=O)c2ccc(F)cc2)CC1 [euspeclibcmpd1905],1.19 (inactive)
5,N=c1ccn([C@H]2CC[C@@H](CO)O2)c(=O)[nH]1 [euspeclibcmpd485],-0.378 (inactive)
6,CCCCC(=O)O[C@]1(C(=O)CO)[C@@H](C)CC2C3CC=C4CC(=O)C=C[C@]4(C)[C@@]3(F)C(O)C[C@@]21C (stereo partly drawn) [euspeclibcmpd36],-0.635 (inactive)
7,CCN(CCO)CCCC(C)N=c1cc[nH]c2cc(Cl)ccc12 (stereo not drawn) [euspeclibcmpd728],0.226 (inactive)
8,Cc1cc(-c2ccc(N=Nc3ccc4c(S(=O)(=O)O)cc(S(=O)(=O)O)c(N)c4c3O)c(C)c2)ccc1N=Nc1ccc2c(S(=O)(=O)O)cc(S(=O)(=O)O)c(N)c2c1O [euspeclibcmpd2073],-1.03 (inactive)
9,CCc1[nH]c(=N)[nH]c(=N)c1-c1ccc(Cl)cc1 [euspeclibcmpd259],1.02 (inactive)
10,Clc1ccc(CON=C(Cn2ccnc2)c2ccc(Cl)cc2Cl)c(Cl)c1 [euspeclibcmpd747],-0.564 (inactive)
11,O=C(O)CN(CCN(CC(=O)O)CC(=O)O)CC(=O)O,2.26 (active)
12,CCCCc1c(O)n(-c2ccc(O)cc2)n(-c2ccccc2)c1=O [euspeclibcmpd223],13.1 (active)
13,CC(C)(C)NCC(O)COc1cccc2c1CCCC2=O (stereo not drawn) [euspeclibcmpd764],-0.976 (inactive)
14,COc1ccc(C)cc1CN1CCN(C(c2ccc(F)cc2)c2ccc(F)cc2)CC1,1.38 (inactive)
15,COc1cc2c(cc1OC)-c1cc3ccc(OC)c(OC)c3c[n+]1CC2 [euspeclibcmpd2350],0.574 (inactive)
16,S=c1[nH]cnc2[nH]cnc12 [euspeclibcmpd183],59.5 (active)
17,OC[C@H]1O[C@@H](O[C@@H]2[C@@H](CO)O[C@](O)(CO)[C@H]2O)[C@H](O)[C@@H](O)[C@H]1O [euspeclibcmpd170],0.208 (inactive)
18,OC[C@H](O)[C@@H](O)CO [euspeclibcmpd2221],-0.0632 (inactive)
19,O=C(NCC(O)=NO)c1ccc(Cl)cc1 [euspeclibcmpd774],0.804 (inactive)
20,COc1c2c(cc3occ(-c4ccc5c(c4)OCO5)c(=O)c13)OC(C)(C)C=C2 [euspeclibcmpd1957],7.5 (active)
21,CCOc1cc(/C=C/C(=O)O)ccc1OC,0.394 (inactive)
22,O=C(NC(Cc1cc(=O)[nH]c2ccccc12)C(=O)O)c1ccc(Cl)cc1 (stereo not drawn) [euspeclibcmpd1178],0.0863 (inactive)
23,C=C(C)[C@@H]1CC[C@]2(C)CC[C@]3(C)[C@@H](CCC4[C@@]5(C)CC[C@H](O)C(C)(C)C5CC[C@]43C)C12 (stereo partly drawn) [euspeclibcmpd1455],-0.31 (inactive)

row,Structure (SMILES),Srxn1-GFP intensity median modified Z-score
1,O=C(O)CN(CCN(CC(=O)O)CC(=O)O)CC(=O)O [euspeclibcmpd2457],-0.0932 (inactive)
2,CC(C)[N+](C)(CCOC(=O)C1c2ccccc2Oc2ccccc21)C(C)C [euspeclibcmpd254],0.13 (inactive)
3,CC(=O)CC(c1ccc([N+](=O)[O-])cc1)c1c(O)c2ccccc2oc1=O (stereo not drawn) [euspeclibcmpd502],-0.425 (inactive)
4,Cc1cc(C)cc(-c2nnc(SCc3csc(Nc4ccccc4)n3)o2)c1,0.289 (inactive)
5,O=Cc1ccccc1O[C@@H]1O[C@H](CO)[C@H](O)[C@@H](O)[C@H]1O [euspeclibcmpd1574],0.476 (inactive)
6,CCN(CC)CCOC(=O)C(c1ccccc1)c1ccccc1 [euspeclibcmpd520],0.792 (inactive)
7,N=C(N)SCCN [euspeclibcmpd1761],3.8 (active)
8,O=c1c(O)c(-c2ccc(O)c(O)c2)oc2cc(O)cc(O)c12,0.376 (inactive)
9,CCCCOC(=O)c1ccc(N)cc1 [euspeclibcmpd342],0.38 (inactive)
10,CC(C)NCC(O)COc1ccc(CC(N)=O)cc1 (stereo not drawn) [euspeclibcmpd387],-0.166 (inactive)
11,CC(C)CCCC(C)C1CCC2C3CC[C@H]4CC(=O)CC[C@]4(C)C3CC[C@]12C (stereo partly drawn) [euspeclibcmpd1405],-0.338 (inactive)
12,CC1=C(/C=C/C(C)=C/C=C/C(C)=C/C=C/C=C(C)/C=C/C=C(C)/C=C/C2=C(C)CCCC2(C)C)C(C)(C)CCC1 [euspeclibcmpd256],1.65 (inactive)
13,Cc1cc(=O)oc2cc(O)ccc12 [euspeclibcmpd929],0.128 (inactive)
14,COc1[nH]c(=N)nc2c1ncn2C1OC(CO)C(O)C1O (stereo not drawn) [euspeclibcmpd1835],-0.349 (inactive)
15,N=C(N)N/N=C\c1c(Cl)cccc1Cl [euspeclibcmpd143],0.55 (inactive)
16,COc1cc(O)c(C(=O)C=Cc2ccc(OC)c(O)c2)c(OC)c1 [euspeclibcmpd1967],23.8 (active)
17,CN1CCN(CC/C=C2\c3ccccc3Sc3ccc(S(=O)(=O)N(C)C)cc32)CC1 [euspeclibcmpd294],4.72 (active)
18,O=P(O)(O)C(O)(Cc1cccnc1)P(=O)(O)O [euspeclibcmpd2383],-0.244 (inactive)
19,Cc1cc[nH]c(=NS(=O)(=O)c2ccc(N)cc2)n1 [euspeclibcmpd275],-0.506 (inactive)
20,CC(C)CCCC(C)[C@H]1CCC2C3CC=C4C[C@@H](OC(=O)c5ccccc5)CC[C@]4(C)C3CC[C@@]21C (stereo partly drawn) [euspeclibcmpd2185],-0.487 (inactive)
21,COC(=O)CCC(C)C1CCC2C3CC[C@@H]4C[C@H](O)CC[C@]4(C)C3C[C@H](O)[C@]12C (stereo partly drawn) [euspeclibcmpd1611],-0.0244 (inactive)
22,C[C@]12CCC3c4ccc(O)cc4CCC3C1CC[C@@H]2OC(=O)CCC1CCCC1 (stereo partly drawn) [euspeclibcmpd116],-0.256 (inactive)
23,CCC(C(=O)O)c1ccccc1 (stereo not drawn) [euspeclibcmpd2274],-0.651 (inactive)

row,Structure (SMILES),Srxn1-GFP intensity median modified Z-score
1,NN=c1[nH]ncc2ccccc12 [euspeclibcmpd806],-0.328 (inactive)
2,O=C1OCCN1/N=C/c1ccc([N+](=O)[O-])o1 [euspeclibcmpd134],2.95 (active)
3,CC1(OC(=O)C=Cc2ccccc2)CC(O)C2(O)C=COC(OC3OC(CO)C(O)C(O)C3O)C12 (stereo not drawn) [euspeclibcmpd1930],0.27 (inactive)
4,CCOC(=O)C(CCc1ccccc1)NC(C)C(=O)N1C(C(=O)O)C[C@@H]2CCC[C@@H]21 (stereo partly drawn) [euspeclibcmpd722],-0.468 (inactive)
5,CN(C)CCCOc1nn(Cc2ccccc2)c2ccccc12 [euspeclibcmpd892],-0.182 (inactive)
6,COc1ccc2cc1Oc1ccc(cc1)C[C@H]1c3cc(c(OC)cc3CCN1C)Oc1c(OC)c(OC)cc3c1[C@H](C2)N(C)CC3 [euspeclibcmpd1476],21.7 (active)
7,COC(=O)C(C)=CCC12OC(C)(C)C3CC(=CC4C(=O)c5c(OC)c6c(c(CC=C(C)C)c5OC431)OC(C)(CCC=C(C)C)C=C6)C2=O (stereo not drawn) [euspeclibcmpd2284],55.9 (active)
8,Clc1ccc(CCC(Cn2ccnc2)Sc2c(Cl)cccc2Cl)cc1 (stereo not drawn) [euspeclibcmpd650],26.7 (active)
9,COc1ccc(CCN2CCC(N=c3[nH]c4ccccc4n3Cc3ccc(F)cc3)CC2)cc1 [euspeclibcmpd1296],-0.744 (inactive)
10,COc1ccc(SCC(=O)c2ccc(O)cc2O)cc1,1.51 (inactive)
11,CN(C)CCCN1c2ccccc2Sc2ccc(Cl)cc21 [euspeclibcmpd59],0.609 (inactive)
12,C=c1cc(O)c2c(O)c3c(O)c(=C)cc(O)c3c(O)c2c1O [euspeclibcmpd2077],-0.258 (inactive)
13,O=C(O)CCc1nc2ccccc2[nH]1 [euspeclibcmpd1271],-0.404 (inactive)
14,Nc1ccc(S(=O)(=O)N=c2cc[nH]n2-c2ccccc2)cc1 [euspeclibcmpd1061],0.53 (inactive)
15,O=C(O)c1cccnc1 [euspeclibcmpd2043],-0.519 (inactive)
16,CC(CCC(=O)O)[C@H]1CCC2C3C(=O)C[C@@H]4CC(=O)CC[C@]4(C)C3CC(=O)[C@@]21C (stereo partly drawn) [euspeclibcmpd357],0.217 (inactive)
17,N=C(N)N [euspeclibcmpd2417],-0.496 (inactive)
18,O=C(CC(=O)c1ccccc1)c1ccccc1 [euspeclibcmpd1779],2.2 (active)
19,COc1cc(C=CC(=O)O)ccc1O [euspeclibcmpd1346],-0.142 (inactive)
20,Oc1c(Cl)cc(Cl)c(Cl)c1Cc1c(O)c(Cl)cc(Cl)c1Cl [euspeclibcmpd146],44.1 (active)
21,CC(=O)Oc1cccc(O)c1 [euspeclibcmpd584],0.144 (inactive)
22,CCN(CC)CCOC(=O)C(c1ccccc1)C1CCCCC1 (stereo not drawn) [euspeclibcmpd1055],0.0961 (inactive)
